Bioassay records from PubChem BioAssay.
A selection: hits, their analogues and other compounds. The true share with any hit is near 21%.
Cycloheximide cs – counter-screen for Shiga toxin inhibitors: cycloheximide protein synthesis inhibition; cell reporter, cycloheximide protein synthesis inhibition counterscreen; max response, %; hit rate 12% among 300,000; in the data active = max response mostly above about 13%, no sharp cut-off; inactive = mostly below about 14%; note: read at 38.3 µM for the half of the compounds with a filed dose; 0% is about no effect
Pf growth 96h – P. falciparum growth inhibition at 96 hour, primary screen for plastid delayed-death inhibitors; hit rate 6.9% among 320,000; Potency, µM (top dose mostly 28.7 µM), without a hit: top-dose activity change, negative = inhibition, usual class: inhibitors; P. falciparum luciferase reporter growth, 96 h; AID 504834; note: potency is the fitted concentration of half-maximal effect; % is set by controls: 0 for no effect and ±100 for the full control effect
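Erythrocytes infected with luciferase-expressing P. falciparum were dispensed at 2% hematocrit and 0.05% parasitemia (final), then incubated with compounds 96 hours at 37 C in 5% CO2. Luminescence after detection reagent addition reported growth.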
Shiga toxin inh – Shiga toxin inhibition | Vero cells, Shiga toxin protein synthesis inhibition reporter | inhibition, % at 38.7 µM | hit rate 9.2% among 290,000; in the data active = inhibition mostly above about 28%, no sharp cut-off; inactive = mostly below about 43%; note: 0% is about no effect
NS1 inh – blocks influenza NS1 protein function; Potency, µM (highest dose often 46.1 µM), for inactives: top-dose activity, positive = more growth; hit rate 0.4% among 270,000; AID 2326; calls by dose curve; note: potency is the fitted concentration of half-maximal effect; actives are rising curves; nearly all actives have a fitted effect of over 50% in size
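Compounds were scored for reversing the slow growth caused by influenza A NS1 in S. cerevisiae, measured by optical density at 600 nm. Assay medium contained 2% galactose at pH 6.0; NS1-free yeast of the same strain were the positive control.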
SARS PLP yeast – SARS-CoV PLP inhibition in yeast; S. cerevisiae expressing SARS-CoV PLpro, growth rescue; Potency, µM (highest dose often 32.9 µM), for inactives: at the top dose activity, positive = growth rescue, most hits filed as activators; hit rate 0.19% among 330,000; calls by dose curve; note: potency is the fitted concentration of half-maximal effect; 0% is about no effect; nearly all actives have a fitted effect of over 55% in size
Pf growth 48h – inhibits P. falciparum growth in the first generation, 48 h; Potency, µM (titrated, usually from 28.7 µM), inactives show at the top dose activity change, negative = inhibition, actives largely listed as inhibitors; AID 504832; hit rate 5.9% among 310,000; P. falciparum luciferase growth in erythrocytes, 48 h; note: potency is the fitted concentration of half-maximal effect; % is set by controls: 0 for no effect and ±100 for the full control effect
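Read-out is firefly luciferase luminescence from an integrated reporter in P. falciparum, so falling signal marks reduced parasite growth. Infected erythrocytes were at 2% hematocrit and 0.1% parasitemia (final) in Albumax-supplemented RPMI 1640.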
Starred values were filed as active, the others as inactive; i = inactive; ? = inconclusive; / = no result given; [ ] = remark or other dose. Unless noted, calls come from the whole dose curve; as a rule, active = well fitted inhibition curve with a large enough effect; inconclusive = small, poorly fitted or top-dose-only effect, or another doubt; inactive = no such curve, though single readings can be large or run the other way.

SMILES	Cycloheximide cs	Pf growth 96h	Shiga toxin inh	NS1 inh	SARS PLP yeast	Pf growth 48h
CCN(CC)S(=O)(=O)c1ccc(OCC(=O)NCc2ccco2)cc1	-0.4	-12.6%	-14.0	2.6%	0.4%	2.5%
CN1C[C@@H]2C[C@H]1CN2c1cc2c(cc1F)c(=O)c(C(=O)O)cn2C1CC1	/	0.849µM*	/	/	/	5.36µM*
CCCNC(=O)NC1CCCc2ccccc21 (stereo not given)	-5.6	-5.0%	-17.2	9.7%	2.5%	15.2%
Cc1cnc(C(=O)OCC(=O)c2ccc(F)cc2)cn1	5.4	-0.3%	-28.2	-4.2%	13.3%	5.9%
COC(=O)c1ccc(OC(=O)/C=C/c2ccco2)cc1	26.5*	19.3%	36.2*	-8.0%	2.4%	12.8%
COC(=O)C1=C(c2ccccc2OCc2ccccc2)C[C@@H]2CC[C@H]1N2C(=O)NCc1ccccc1	/	4.15µM*	/	/	1.5%	10.4µM*
Cc1cccc(N(C)S(=O)(=O)c2ccc3[nH]c(=O)c(=O)[nH]c3c2)c1	-3.5	?	-5.6	-3.2%	-0.8%	-2.6%
COc1ccc(C(CNC(=O)C(CCSC)NC(=O)c2ccccc2OC)N2CCCCC2)cc1 (stereo not given)	-0.5	11.7µM*	-2.4	1.0%	11.4%	?
Cc1[nH]n(-c2ccccc2)c(=O)c1/C=N/O	-2.0	?	-14.6	7.4%	-2.0%	35.7%
O=[N+]([O-])c1ccc2nc(-[n+]3c(-c4ccccc4)cc(-c4ccccc4)cc3-c3ccccc3)[nH]c2c1	-3.3	?	-4.3	2.2%	-17.1%	?
Cc1cc(C)c2c(=O)[nH]c(SCc3ccccc3)nc2n1	-1.6	?	2.6	7.6%	-2.0%	23.9%
Cc1csc(Nc2ccc(Cl)cc2)n1	23.8*	?	72.8*	-7.8%	0.3%	45.5%
CCCC1NC(C(=O)O)Cc2c1[nH]c1ccccc21 (stereo not given)	-3.1	?	-19.9	5.6%	1.6%	-1.6%
O=C(O)CCn1c(SCCOc2ccccc2F)nc2ccccc21	18.0*	10.4µM*	5.2	-1.3%	1.8%	?
CC(=O)Nc1cc2nn(-c3ccccc3)nc2cc1C	59.4*	13.1µM*	82.9*	1.0%	-4.4%	171.0%
CCCNC(=O)C(Cc1ccc(Br)cc1)NC(=O)c1ccc(C#N)cc1 (stereo not given)	/	29.5%	/	/	-0.4%	-27.0%
COc1cc(C(=S)N2CCCC2)ccc1OCc1ccc(C)cc1	69.2*	?	81.5*	-14.2%	-2.0%	?
O=C(c1ccc2ccccc2c1)C1CCCN(C(=O)c2cccnc2)C1 (stereo not given)	14.3	-7.6%	-0.3	-7.3%	-0.6%	3.9%
CCOC(=O)N1CCN(C(=O)c2ccc3c(c2)NC(=O)/C(=C/c2ccccc2)S3)CC1	7.6	14.7µM*	-2.0	13.1%	0.1%	-9.2%
O=C1C(=O)c2ccccc2C(O)=C1c1cccc([N+](=O)[O-])c1	23.4*	7.38µM*	50.3	-37.5%	0.6%	?
O=C(NC(=S)NCc1nc2ccccc2[nH]1)c1ccccc1F	44.7*	438.5%	104.8*	-4.4%	-2.2%	484.4%
COc1cc2c3cc1Oc1c(OC)c(OC)cc4c1[C@@H](Cc1ccc(OC(=O)c5ccc([N+](=O)[O-])cc5)c(c1)Oc1ccc(cc1)C[C@@H]3N(C)CC2)N(C)CC4	-3.6	/	7.2	/	/	/
CCOCCc1nnc(NC(=O)CS(=O)(=O)c2ccc(C)cc2)s1	-2.9	0.233µM*	-11.0	9.6%	5.9%	-0.2%
CN(C)[C@H]1C(=O)C(C(=O)NCN2CCCC2)=C(O)[C@]2(O)C(=O)C3=C(O)c4c(O)cccc4[C@](C)(O)[C@H]3C[C@H]12	/	?	/	17.9%	/	-16.5%
CCn1ccnc1CN1CCCC(C(=O)c2ccc3cc(OC)ccc3c2)C1 (stereo not given)	1.9	?	13.4	-0.7%	-2.8%	2.94µM*
CC(C)(C)OC(=O)N1CCC(C(=O)N2CCC[C@H]2C(=O)O)CC1	9.6*	32.7%	60.1*	5.5%	-15.7%	8.6%
Oc1ccc(/C=C/c2ccnc3ccccc23)cc1	110.9*	-102.8%	108.6*	-2.6%	-2.0%	?
COc1ccc(OCC(O)CNC2CCCC2)cc1 (stereo not given)	-1.4	-26.5%	10.5	12.2%	-3.3%	3.5%
O=C(CN1CCC(NC(=O)Nc2ccccc2)CC1)Nc1ccc([N+](=O)[O-])cc1	-2.8	2.0%	-3.4	-7.9%	0.0%	?
COc1ccc([C@]23Cc4cc(OC)c(OC)cc4C(O2)c2c(cc(C)n(Cc4ccccc4)c2=O)O3)cc1	2.8	1.51µM*	i	1.9%	-3.5%[6.58 µM]	?
